Values joined by “and” are separate entries in the source; they are usually repeats but may differ in a detail not shown here. Identical values can stand only once. Records with an inconclusive call do not appear. Active and inactive are the calls of the source. The call rests on the fitted dose curve; in most records, active means well fitted curve in the direction sought with a large enough effect in the repeat runs; inconclusive means weak or mixed curves; inactive means no such curve, though single readings can be large; an effect the other way counts as inactive or inconclusive.
How the values were obtained:
[1] = A CellTox Green Cytotoxicity Assay to monitor cytotoxicity in HEK293 cells - 40 hour (AID 1224871); further: nearly all actives have a fitted effect of over 45% in size; further: potency means the concentration at half of the fitted maximal effect
In short: (§1)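 Homogeneous no-lysis format: HEK293 cell suspension mixed with CellTox Green reagent, seeded, incubated 5 h at 37 C/5% CO2, then dosed by pintool with compound in DMSO.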

[2] = qHTS RealTime-Glo MT Cell Viability Assay in HEK293 cells - 16 hour (AID 1224872); further: nearly all actives have a fitted effect of over 50% in size; further: potency means the concentration at half of the fitted maximal effect
In short: (§2)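 Luminescence generated by NanoLuc from substrate produced by living HEK293 cells served as the viability signal. Each value reflects the reading at its stated time point during continuous 40 h compound exposure at 37 C.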

[3] = qHTS RealTime-Glo MT Cell Viability Assay in HepG2 cells - 8 hour (AID 1224873); further: nearly all actives have a fitted effect of over 55% in size; further: potency means the concentration at half of the fitted maximal effect
In short: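 HepG2 cells (600/well) mixed with RealTime-Glo MT reagent, settled 5 h at 37 C/5% CO2 before compound addition. Nonlytic NanoLuc luminescence from viable-cell prosubstrate reduction read repeatedly during 40 h treatment at 37 C.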

[4] = qHTS RealTime-Glo MT Cell Viability Assay in HEK293 cells - 40 hour (AID 1224874); settings: RealTime-Glo luminescence; max response: active compounds read low; further: nearly all actives have a fitted effect of over 50% in size; further: potency means the concentration at half of the fitted maximal effect
In short: (§3)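 Measured as luminescence from the same continuously cultured HEK293 wells at successive time points (0, 8, 16, 24, 32, 40 h) after compound addition. Reagent present from seeding; dosing at 5 h; incubation 37 C.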

[5] = A CellTox Green Cytotoxicity Assay to monitor cytotoxicity in HEK293 cells - 24 hour (AID 1224875); further: nearly all actives have a fitted effect of over 45% in size; further: potency means the concentration at half of the fitted maximal effect
In short: as §1

[6] = A CellTox Green Cytotoxicity Assay to monitor cytotoxicity in HepG2 cells - 16 hour (AID 1224876); further: nearly all actives have a fitted effect of over 45% in size; further: potency means the concentration at half of the fitted maximal effect
In short: (§4)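 Fluorescent DNA-binding dye, 600 HepG2 cells/well, 5 h preincubation then compound in DMSO; same plates read at 0–40 h, 37 C.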

[7] = qHTS RealTime-Glo MT Cell Viability Assay in HepG2 cells - 32 hour (AID 1224877); further: nearly all actives have a fitted effect of over 55% in size; further: potency means the concentration at half of the fitted maximal effect
In short: (§5)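 Tox21 10K library screened in qHTS format on HepG2 cells carrying RealTime-Glo reagents. Compounds were added after a 5 h preincubation, and the luminescent signal from continuous culture was measured repeatedly during 40 h treatment.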

[8] = A CellTox Green Cytotoxicity Assay to monitor cytotoxicity in HepG2 cells - 24 hour (AID 1224878); further: nearly all actives have a fitted effect of over 45% in size; further: potency means the concentration at half of the fitted maximal effect
In short: as §4

[9] = qHTS RealTime-Glo MT Cell Viability Assay in HEK293 cells - 0 hour (AID 1224880)
In short: as §3

[10] = A CellTox Green Cytotoxicity Assay to monitor cytotoxicity in HEK293 cells - 32 hour (AID 1224881); further: nearly all actives have a fitted effect of over 40% in size; further: potency means the concentration at half of the fitted maximal effect
In short: as §1

[11] = A CellTox Green Cytotoxicity Assay to monitor cytotoxicity in HepG2 cells - 0 hour (AID 1224882); further: nearly all actives have a fitted effect of over 35% in size; further: potency means the concentration at half of the fitted maximal effect
In short: as §4

[12] = A CellTox Green Cytotoxicity Assay to monitor cytotoxicity in HepG2 cells - 32 hour (AID 1224883); further: nearly all actives have a fitted effect of over 50% in size; further: potency means the concentration at half of the fitted maximal effect
In short: as §4

[13] = A CellTox Green Cytotoxicity Assay to monitor cytotoxicity in HEK293 cells - 8 hour (AID 1224884); further: nearly all actives have a fitted effect of over 35% in size; further: potency means the concentration at half of the fitted maximal effect
In short: as §1

[14] = qHTS RealTime-Glo MT Cell Viability Assay in HepG2 cells - 16 hour (AID 1224885); further: nearly all actives have a fitted effect of over 50% in size; further: potency means the concentration at half of the fitted maximal effect
In short: as §5

[15] = qHTS RealTime-Glo MT Cell Viability Assay in HEK293 cells - 24 hour (AID 1224886); further: nearly all actives have a fitted effect of over 50% in size; further: potency means the concentration at half of the fitted maximal effect
In short: as §2

[16] = qHTS RealTime-Glo MT Cell Viability Assay in HEK293 cells - 8 hour (AID 1224887); further: nearly all actives have a fitted effect of over 50% in size; further: potency means the concentration at half of the fitted maximal effect
In short: as §3

[17] = A CellTox Green Cytotoxicity Assay to monitor cytotoxicity in HEK293 cells - 16 hour (AID 1224888); further: nearly all actives have a fitted effect of over 35% in size; further: potency means the concentration at half of the fitted maximal effect
In short: as §1

[18] = qHTS RealTime-Glo MT Cell Viability Assay in HepG2 cells - 0 hour (AID 1224889); further: nearly all actives have a fitted effect of over 50% in size
In short: as §5

[19] = A CellTox Green Cytotoxicity Assay to monitor cytotoxicity in HepG2 cells - 8 hour (AID 1224890); further: nearly all actives have a fitted effect of over 45% in size; further: potency means the concentration at half of the fitted maximal effect
In short: as §4

[20] = A CellTox Green Cytotoxicity Assay to monitor cytotoxicity in HepG2 cells - 40 hour (AID 1224879); further: nearly all actives have a fitted effect of over 40% in size; further: potency means the concentration at half of the fitted maximal effect
In short: as §4
On the % scale 0 is the no-effect control and ±100 the full control effect.

CCOP(=O)(Sc1ccccc1)Sc1ccccc1
inactive: Potency [1] | Potency [2] | Potency [3] | max response [4] -12.3% | Potency [5] | Potency [6] | Potency [7] | Potency [8] | Potency [9] | Potency [10] | Potency [11] | Potency [12] | Potency [13] | Potency [14] | Potency [15] | Potency [16] | Potency [17] | Potency [18] | Potency [19]

COC(=O)C(C)N(C(=O)c1ccco1)c1c(C)cccc1C (configuration not stated)
inactive: Potency [1] | Potency [2] | Potency [3] | max response [4] -12.7% | Potency [5] | Potency [6] | Potency [7] | Potency [9] | Potency [10] | Potency [11] | Potency [13] | Potency [14] | Potency [15] | Potency [16] | Potency [17] | Potency [18] | Potency [19]

C#CCO
inactive: Potency [1] | Potency [2] | Potency [3] | max response [4] 3.5% | Potency [5] | Potency [6] | Potency [8] | Potency [20] | Potency [9] | Potency [10] | Potency [11] | Potency [12] | Potency [13] | Potency [14] | Potency [15] | Potency [16] | Potency [17] | Potency [18] | Potency [19]

COCCC#N
inactive: Potency [1] | Potency [2] | Potency [3] | max response [4] 7.47% | Potency [5] | Potency [6] | Potency [8] | Potency [20] | Potency [9] | Potency [10] | Potency [11] | Potency [12] | Potency [13] | Potency [14] | Potency [15] | Potency [16] | Potency [17] | Potency [18] | Potency [19]

[O-][Cl+3]([O-])([O-])O
inactive: Potency [1] | Potency [2] | Potency [3] | max response [4] 7.85% | Potency [5] | Potency [6] | Potency [7] | Potency [8] | Potency [20] | Potency [10] | Potency [11] | Potency [12] | Potency [13] | Potency [14] | Potency [15] | Potency [16] | Potency [17] | Potency [18] | Potency [19]

CCC[CH2][Sn]([CH2]CCC)([CH2]CCC)[CH2]CCC
inactive: Potency [18]
active: Potency [1] 12.3 µM | Potency [2] 9.77 µM | Potency [3] 11 µM | Potency [4] 7.76 µM | Potency [5] 17.4 µM | Potency [6] 17.4 µM | Potency [7] 4.9 µM | Potency [8] 13.8 µM | Potency [20] 11 µM | Potency [10] 13.8 µM | Potency [11] 38.9 µM | Potency [12] 15.5 µM | Potency [13] 49 µM | Potency [14] 6.92 µM | Potency [15] 9.77 µM | Potency [16] 11 µM | Potency [17] 24.5 µM | Potency [19] 21.9 µM

ClC1=C(Cl)[C@]2(Cl)[C@@H]3[C@H]4C[C@H]([C@@H]5O[C@H]45)[C@@H]3[C@@]1(Cl)C2(Cl)Cl
inactive: Potency [1] | Potency [2] | Potency [3] | max response [4] 3.07% | Potency [5] | Potency [6] | Potency [7] | Potency [8] | Potency [9] | Potency [10] | Potency [11] | Potency [12] | Potency [13] | Potency [14] | Potency [15] | Potency [16] | Potency [17] | Potency [18] | Potency [19]

C=CCBr
inactive: Potency [1] | Potency [2] | Potency [3] | max response [4] 0.528% | Potency [5] | Potency [6] | Potency [7] | Potency [8] | Potency [20] | Potency [10] | Potency [11] | Potency [12] | Potency [14] | Potency [15] | Potency [16] | Potency [17] | Potency [18] | Potency [19]

[O]=[Cr](=[O])([OH])[O][Cr](=[O])(=[O])[OH]
active: Potency [2] 7.83 µM and 21.8 µM | Potency [4] 3.5 µM and 2.18 µM | Potency [20] 9.86 µM and 12.3 µM | Potency [12] 12.4 µM
inactive: Potency [1] | Potency [3] | Potency [5] | Potency [6] | Potency [8] | Potency [9] | Potency [10] | Potency [11] | Potency [13] | Potency [17] | Potency [18] | Potency [19]

CNC(=O)/C=C(\C)OP(=O)(OC)OC
inactive: Potency [1] | Potency [2] | Potency [3] | max response [4] 6.16% | Potency [5] | Potency [6] | Potency [7] | Potency [8] | Potency [9] | Potency [10] | Potency [11] | Potency [12] | Potency [13] | Potency [14] | Potency [15] | Potency [16] | Potency [17] | Potency [18]

c1ccc2nc(N3CCNCC3)ccc2c1
inactive: Potency [1] | Potency [2] | Potency [3] | max response [4] -17.1% | Potency [5] | Potency [6] | Potency [7] | Potency [8] | Potency [9] | Potency [10] | Potency [11] | Potency [13] | Potency [14] | Potency [16] | Potency [17] | Potency [18] | Potency [19]

CCOP(=S)(OCC)SC(CCl)N1C(=O)c2ccccc2C1=O (configuration not stated)
inactive: Potency [1] | Potency [2] | Potency [3] | max response [4] 6.49% | Potency [5] | Potency [6] | Potency [7] | Potency [10] | Potency [11] | Potency [13] | Potency [14] | Potency [15] | Potency [16] | Potency [17] | Potency [19]

COc1ccc2[nH]cc(CCN(C(C)C)C(C)C)c2c1
inactive: Potency [1] | Potency [2] | Potency [3] | max response [4] -12% | Potency [5] | Potency [6] | Potency [7] | Potency [8] | Potency [9] | Potency [10] | Potency [11] | Potency [13] | Potency [14] | Potency [15] | Potency [16] | Potency [17] | Potency [18] | Potency [19]

ClC1(Cl)C2(Cl)C3(Cl)C4(Cl)C(Cl)(Cl)C5(Cl)C3(Cl)C1(Cl)C5(Cl)C24Cl (configuration not stated)
inactive: Potency [1] | Potency [2] | Potency [3] | max response [4] -13.1% | Potency [5] | Potency [6] | Potency [7] | Potency [8] | Potency [20] | Potency [10] | Potency [11] | Potency [12] | Potency [13] | Potency [14] | Potency [15] | Potency [16] | Potency [17] | Potency [18] | Potency [19]

From PubChem BioAssay (Tox21)
